Assay results taken from PubChem BioAssay AID449766 (NMMLSC, 2010).
Active and inactive are the calls of the source.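 The calls were made as follows: active = compound whose curve gives half-maximal concentration under 30 µM, top-dose inhibition above a set limit, tight estimate; inactive = the rest.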

Molecular target: Integrin alpha-4 (Homo sapiens) (UniProt P13612)
Assay: concentration series for VLA-4 modulators – cell-based, U937, HUTS-21 LIBS antibody, flow cytometry, dose response (AID 449766)
Details: U937 cells, HUTS-21 LIBS mAb binding; series mostly up to 20 µM

Sequence of Integrin alpha-4 (Homo sapiens) (P13612 whole entry, looked up): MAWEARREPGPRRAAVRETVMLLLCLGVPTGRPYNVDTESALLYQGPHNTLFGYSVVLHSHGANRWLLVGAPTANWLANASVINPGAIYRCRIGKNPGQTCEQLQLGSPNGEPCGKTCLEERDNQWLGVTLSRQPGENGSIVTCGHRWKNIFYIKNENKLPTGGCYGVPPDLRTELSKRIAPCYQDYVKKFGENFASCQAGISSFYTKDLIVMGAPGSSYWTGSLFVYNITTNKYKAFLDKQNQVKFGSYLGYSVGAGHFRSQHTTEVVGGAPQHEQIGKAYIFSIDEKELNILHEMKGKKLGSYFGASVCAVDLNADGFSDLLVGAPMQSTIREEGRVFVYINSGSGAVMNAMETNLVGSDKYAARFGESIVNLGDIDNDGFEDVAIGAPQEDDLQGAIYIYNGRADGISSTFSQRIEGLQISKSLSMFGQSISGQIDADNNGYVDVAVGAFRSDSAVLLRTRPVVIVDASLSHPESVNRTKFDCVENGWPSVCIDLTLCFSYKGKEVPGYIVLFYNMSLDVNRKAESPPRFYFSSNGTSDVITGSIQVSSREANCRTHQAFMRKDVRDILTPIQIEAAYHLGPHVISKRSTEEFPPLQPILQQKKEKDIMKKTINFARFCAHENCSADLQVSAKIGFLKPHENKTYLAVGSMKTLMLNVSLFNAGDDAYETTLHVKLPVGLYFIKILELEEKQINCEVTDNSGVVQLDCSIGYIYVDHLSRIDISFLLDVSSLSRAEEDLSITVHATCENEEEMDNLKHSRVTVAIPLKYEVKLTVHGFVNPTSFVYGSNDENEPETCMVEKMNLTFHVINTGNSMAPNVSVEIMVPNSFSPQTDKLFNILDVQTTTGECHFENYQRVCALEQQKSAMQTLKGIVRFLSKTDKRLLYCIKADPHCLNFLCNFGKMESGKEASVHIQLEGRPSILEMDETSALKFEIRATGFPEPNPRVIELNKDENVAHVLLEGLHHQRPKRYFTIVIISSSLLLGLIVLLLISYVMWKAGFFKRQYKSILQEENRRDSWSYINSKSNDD

outcome, inactive:
CCCCN1C(=O)C(=O)c2cc(Cl)ccc21
COc1cccc(-c2sc3ccc(OC)cc3c2-c2ccc(OCCN3CCCC3)cc2)c1
Cc1ccc(C(=O)c2cc([N+](=O)[O-])ccc2N2CCOCC2)cc1C
CCOCCCNC(=O)/C(C#N)=C/c1cc(Br)c(O)c(Br)c1
Cc1ccc(C)c(NC(=O)c2cc(S(=O)(=O)N3CCCCC3)ccc2N2CCOCC2)c1
COc1ccc(C2CC(=O)Nc3cc(OC)c(OC)cc32)cc1Br (stereo not given)
COc1ccc(-c2sc3ccccc3c2-c2ccc(OCCN3CCOCC3)cc2)cc1
Nc1cc(S(=O)(=O)Nc2ccc(Br)cc2)ccc1Cl
COC(=O)[C@@H]1[C@@H](C#N)C2(c3ccccc3-c3ccccc32)N(c2ccc(Cl)cc2)N1C#N
COc1ccc(C)cc1S(=O)(=O)Nc1cccc(C)c1
COc1ccccc1-c1sc2cc3c(cc2c1-c1ccc(OCCN2CCCCC2)cc1)OCO3
O=C(Nc1ccc(OC(F)F)cc1)c1cc(S(=O)(=O)N2CCCCC2)ccc1N1CCOCC1
COc1ccc(S(=O)(=O)Nc2c(F)cccc2F)cc1
CCOc1cccc(C2CC(=O)Nc3cc(OC)c(OC)cc32)c1 (stereo not given)
Cc1ccc(S(=O)(=O)Nc2ccc(N(C)C)cc2)cc1
COc1ccc(C2=Nn3c(nnc3-c3ccc(OC)cc3)SC2)cc1
COCCNC(=O)/C(C#N)=C/c1c(F)cccc1Cl
Nc1ccc(NS(=O)(=O)c2ccccc2)cc1
CCCCNC(=O)/C(C#N)=C/c1ccc(C(=O)OC)cc1
COc1cc(NC(=O)c2cc(S(=O)(=O)N3CCCCC3)ccc2N2CCOCC2)cc(OC)c1
O=C(Oc1ccc(F)cc1C(=O)/C=C/c1cccs1)c1cccc([N+](=O)[O-])c1
COc1cc2c(cc1OC)C(c1ccc(Br)cc1)CC(=O)N2 (stereo not given)
Nc1cccc(S(=O)(=O)Nc2ccccc2)c1
Cc1ccc(C(=O)c2cc([N+](=O)[O-])ccc2N2CCOCC2)c(C)c1
COc1cccc(C2CC(=O)Nc3cc(OC)c(OC)cc32)c1 (stereo not given)
CC(C)Oc1ccccc1C1CC(=O)Nc2cc3c(cc21)OCO3 (stereo not given)
Cc1ccc(NS(=O)(=O)c2ccc(-c3cnc(C4CC4)o3)cc2)c(C)c1
O=C(c1ccccc1)c1cc([N+](=O)[O-])ccc1N1CCOCC1
CCOc1ccc(C(=O)c2cc([N+](=O)[O-])ccc2N2CCOCC2)cc1
COc1ccc(-c2sc3cc4c(cc3c2-c2ccc(OCCN3CCOCC3)cc2)OCO4)cc1
COCCNC(=O)/C(C#N)=C/c1ccc(C(=O)O)cc1
COCCNC(=O)/C(C#N)=C/c1cccc(/C=C(\C#N)C(=O)NCCOC)c1
CCCOc1ccccc1C1CC(=O)Nc2cc3c(cc21)OCO3 (stereo not given)

inhibition, inactive:
O=C(Nc1ccccc1Cl)c1cc(S(=O)(=O)N2CCCCC2)ccc1N1CCOCC1 -7.81% [at 0.25 µM]
CCOc1ccc(S(=O)(=O)Nc2cc(OC)ccc2OC)cc1 -4.93% [at 0.74 µM]
